Measurements from PubChem BioAssay.
Activity calls are given as the source filed them. Unless noted, how the calls were made is not given here.

Tests used:
[1] = system: Wnt5a (protein binding on small-molecule microarray); test: small molecules binding Wnt5a protein – biophysical, small-molecule microarray, 635/667 nm fluorescence, primary screen (AID 1142); settings: 635 nm fluorescence, higher = more signal;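 further: fluorescence read at 667 nm with signal to noise per printed feature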
[2] = ATP-based viability of Huh7 replicon cells – cell-based, CellTiter-Glo luminescence, basal, 48 h, cytotoxicity control for HCV replication inhibitor project, primary screen (AID 1143); settings: higher = more signal, called active from +8 up or from −8 down;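 further: Huh7 hepatoma cells carrying a hepatitis C replication reporter with no stimulus; test concentration not given here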
[3] = Pseudomonas biofilm growth suppression – PAO1 strain, BacTiter-Glo luminescence, LB-PBS, primary screen (AID 1144); settings: P. aeruginosa PAO1 biofilm, 12 h, higher = more signal
[4] = basal CRE-LacZ reporter activity in PC12 – cell-based, unstimulated, primary screen (AID 1145); settings: no forskolin, luminescence, 4.5 h, higher = more signal, called active from +8 up or from −8 down
[5] = forskolin-driven CRE-LacZ activity in PC12 – cell-based, CRE-LacZ reporter, forskolin-stimulated, primary screen (AID 1146); settings: luminescence, 4.5 h, higher = more signal, called active from +8 up or from −8 down;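 further: PC12 cells with 6xCRE LacZ reporter stimulated by forskolin 10 µM; beta-galactosidase reporter signal reflecting CREB driven transcription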
[6] = target: Streptavidin (Streptomyces avidinii) (UniProt P22629); test: compounds binding control protein streptavidin – biophysical, small-molecule microarray, 635/667 nm fluorescence, artefact control for SMM compound annotation, primary screen (AID 1147); settings: higher = more signal;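 further: signal reflects streptavidin binding to arrayed compounds as a control protein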
[7] = probe aInhba binding on compound microarray – biochemical, small-molecule microarray, 635/667 nm fluorescence, primary screen (AID 1148); settings: higher = more signal;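 further: score merges 667nm spot fluorescence with signal-to-noise for antibody binding to printed compounds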
Torsin-1A (Homo sapiens) [8] = target: Torsin-1A (Homo sapiens) (UniProt O14656); test: TOR1A wild-type binding on microarray – cell lysate, small-molecule microarray, lysate, 635/667 nm, primary screen (AID 1149); settings: COS7 hTOR1A-WT lysate, 635 nm fluorescence, higher = more signal
Torsin-1A (Homo sapiens) [9] = target: Torsin-1A (Homo sapiens) (UniProt O14656); test: torsin A mutant lysate binding on microarrays – cell lysate, small-molecule microarray, COS7 lysate, 635/667 nm fluorescence, primary screen (AID 1150); settings: COS7 hTOR1A mutant lysate, 635 nm fluorescence, higher = more signal;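 further: score pools 667 nm emission and signal to noise measuring lysate protein binding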
[10] = system: Sonic hedgehog protein (Shh); test: Sonic hedgehog microarray binding compounds – biochemical, small-molecule microarray, 635/667 nm fluorescence, primary screen (AID 1151); settings: 635 nm fluorescence, higher = more signal;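 further: Shh protein binding to compounds spotted on small-molecule microarray slides; score combines spot fluorescence intensity with signal-to-noise across triplicate slides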

Chain of Streptavidin (Streptomyces avidinii) (P22629 whole entry, looked up): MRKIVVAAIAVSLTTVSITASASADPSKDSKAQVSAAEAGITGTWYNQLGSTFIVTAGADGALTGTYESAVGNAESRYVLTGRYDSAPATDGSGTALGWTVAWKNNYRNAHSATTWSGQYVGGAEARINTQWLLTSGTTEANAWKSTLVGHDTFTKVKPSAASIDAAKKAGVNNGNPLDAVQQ
Chain of Torsin-1A (Homo sapiens) (O14656 whole entry, looked up): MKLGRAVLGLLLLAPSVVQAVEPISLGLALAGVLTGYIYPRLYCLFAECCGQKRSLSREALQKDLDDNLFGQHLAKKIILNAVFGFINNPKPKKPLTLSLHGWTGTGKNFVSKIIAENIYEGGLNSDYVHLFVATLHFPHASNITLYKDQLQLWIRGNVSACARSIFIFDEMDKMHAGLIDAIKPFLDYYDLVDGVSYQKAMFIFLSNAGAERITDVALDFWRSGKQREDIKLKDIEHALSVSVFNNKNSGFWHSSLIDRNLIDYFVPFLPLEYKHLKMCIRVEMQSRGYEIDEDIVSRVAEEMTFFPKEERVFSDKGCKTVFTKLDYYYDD

Compound | composite z-score [1] | z-score [2] | z-score [3] | z-score [4] | z-score [5] | composite z-score [6] | composite z-score [7] | composite z-score (Torsin-1A (Homo sapiens) [8]) | composite z-score (Torsin-1A (Homo sapiens) [9]) | composite z-score [10]
CCCCC#C[C@@H]1C=C[C@H](OC(C)=O)[C@@H](COC(C)=O)O1 | 0.03 | -4.37 (inactive) | 0.713 (inactive) | -0.976 (inactive) | 2.86 (inactive) | 0.202 | -0.154 | 0.568 | 0.234 | 0.437
CO[C@H]1COC(=O)CC=C[C@H](C)[C@@H](OC)COC(=O)[C@@H](C)COC(=O)CC=C[C@@H]1C | -0.545 | -1.66 (inactive) | 0.0344 (inactive) | -0.292 (inactive) | -1.02 (inactive) | -0.411 | -0.331 | 2.79 | 2.2 | 2.12
CC(=O)OC[C@H]1OC(ON=CC[C@@H]2C=C[C@H](OC(C)=O)[C@@H](COC(C)=O)O2)[C@H](OC(C)=O)[C@@H](OC(C)=O)[C@@H]1OC(C)=O (stereo not given in full) | 0.066 | -0.697 (inactive) | -0.133 (inactive) | 0.327 (inactive) | 0.915 (inactive) | 0.559 | -0.126 | 0.37 | 0.877 | -0.499
CC(C)CON=C1C[C@@H](O)[C@@H](O)[C@@H]2[C@@H]3C(=O)N(Cc4ccc5c(c4)OCO5)C(=O)[C@@H]3CC[C@H]12 | 0.365 | -0.365 (inactive) | 1.01 (inactive) | 0.242 (inactive) | 0.201 (inactive) | 1.23 | -0.0589 | 0.217 | 0.739 | 1.45
CSCC[C@@H]1NC(=O)CC=C[C@@H](C)COC(=O)[C@@H](C)COC1=O | -0.0993 | -0.184 (inactive) | 0.117 (inactive) | -0.476 (inactive) | -0.846 (inactive) | -1.03 | -0.0736 | 2.66 | 2.1 | 1.81
COC(=O)CC=C[C@@H](C)[C@@H](C=NO[C@H](C)c1cn([C@@H]2COC[C@H]2O)nn1)NS(=O)(=O)c1ccc(C)cc1 | -0.0155 | 0.23 (inactive) | -0.668 (inactive) | 1.08 (inactive) | -0.112 (inactive) | -0.262 | 0.0173 | 0.68 | 0.429 | 0.691
CC(C)CON=C1C[C@@H](O)[C@@H](O)[C@@H]2[C@@H]3C(=O)N(C4CCCCC4)C(=O)[C@@H]3CC[C@H]12 | 0.298 | 0.0498 (inactive) | -0.52 (inactive) | 1.7 (inactive) | -0.061 (inactive) | 0.451 | 0.125 | 0.792 | 0.375 | 0.72
CCc1cc2c(nc1CC)CCN(CCC(C)=NO[C@H](C)c1cn([C@H](CO)Cc3ccccc3)nn1)C2 | 0.167 | -0.225 (inactive) | -0.374 (inactive) | 2.4 (inactive) | 0.406 (inactive) | 0.656 | 0.173 | 1.49 | 0.978 | 0.236
COC(=O)C1=C(C)N(Cc2ccccc2)[C@]23O[C@](C(=O)OC)(C(=O)N2[C@@H]1c1ccccc1)C(C(=O)OC)=C3C(=O)OC | 0.256 | -4.08 (inactive) | -1.25 (inactive) | 1.92 (inactive) | -1.61 (inactive) | 0.252 | 0.095 | 0.199 | 0.454 | 0.657
COc1ccc(COC(=O)NN=C2C[C@@H](O)[C@@H](O)[C@@H]3[C@@H]4C(=O)N(c5ccc(F)cc5F)C(=O)[C@@H]4CC[C@H]23)cc1 | 0.118 | -1.64 (inactive) | -0.597 (inactive) | -1.02 (inactive) | 0.454 (inactive) | 1.19 | -0.0719 | -0.309 | 0.627 | -1.52
COC(=O)CC=C[C@@H](C)[C@@H]1C=C[C@H](O)[C@@H](CO)O1 | -0.27 | 0.362 (inactive) | -0.159 (inactive) | 0.648 (inactive) | 1.03 (inactive) | 0.89 | -0.163 | 0.473 | 0.448 | 0.495
COC(=O)CC=C[C@@H](C)[C@@H](C=NO[C@H](C)c1cn([C@H](CO)Cc2ccccc2)nn1)NS(=O)(=O)c1ccc(C)cc1 | -0.0374 | -1.29 (inactive) | 0.92 (inactive) | 1.98 (inactive) | 0.767 (inactive) | 0.912 | -0.0531 | 0.708 | 1.8 | 0.285
CO[C@H]1COC(=O)CC=C[C@@H](C)[C@H](OC)COC(=O)CCC[C@@H]1C | -0.0494 | -0.127 (inactive) | -0.913 (inactive) | -0.482 (inactive) | 0.0877 (inactive) | 0.0616 | -0.153 | 1.89 | 0.33 | 1.18
COCOc1ccc(Br)cc1C(=O)[C@@H]1O[C@H]1c1cccc(OC)c1 | -0.202 | -1.97 (inactive) | 0.64 (inactive) | 1.2 (inactive) | -0.37 (inactive) | 0.015 | -0.149 | 0.736 | 0.437 | 0.349
CC(CCN1CCCCc2nc(C)c(C)cc21)=NOC[C@@H](C)[C@H](OCc1ccccc1)C(C)C | -0.876 | -1.07 (inactive) | -0.4 (inactive) | 0.262 (inactive) | 0.264 (inactive) | -2.45 | -0.37 | -1.62 | -1.49 | -0.689
O=C1[C@H]2[C@H]3[C@H](O)[C@H](O)CC(=NOCc4ccccc4)[C@@H]3CC[C@H]2C(=O)N1Cc1ccc2c(c1)OCO2 | 0.0098 | 0.445 (inactive) | -0.312 (inactive) | 0.0664 (inactive) | -0.174 (inactive) | 0.193 | -0.101 | 0.537 | -0.0537 | 0.643
COC(=O)CC=C[C@H](C)[C@@H](OCc1cccc(Br)c1)[C@@H](C)[C@H](OC)C1CCCCC1 | -0.375 | 0.137 (inactive) | 0.781 (inactive) | -1.05 (inactive) | -1.25 (inactive) | -0.243 | -0.128 | 0.312 | -0.119 | 0.341
CC(CCC(=O)OC[C@H]1O[C@H](C#Cc2ccccc2)C=C[C@@H]1Oc1ccc(C)cc1)=NO[C@H](C)c1cn([C@H](CO)Cc2ccccc2)nn1 | -0.313 | -0.874 (inactive) | 0.195 (inactive) | 0.15 (inactive) | 1.15 (inactive) | 0.0184 | -0.149 | -0.234 | 0.683 | 0.327
CCOC(=O)[C@H](CC(C)C)NC(=O)CCC1CC(OC(=O)NCCc2ccc(F)cc2)CC2(CCCC(COC(=O)NCCc3ccc(Cl)cc3)O2)O1 (stereo not given in full) | 0.555 | -1.54 (inactive) | -0.204 (inactive) | 1.75 (inactive) | 0.214 (inactive) | 0.645 | -0.125 | 0.601 | 0.385 | 1.62
O=C1[C@H]2[C@H]3[C@H](O)[C@H](O)CC(=NOCc4ccccc4)[C@H]3CC[C@H]2C(=O)N1Cc1ccc2c(c1)OCO2 | -0.0988 | -1.96 (inactive) | 1.66 (inactive) | -0.203 (inactive) | -0.915 (inactive) | 0.484 | -0.15 | 0.0874 | 0.172 | 0.394
CO[C@H]1COC(=O)[C@H](C)NC(=O)[C@@H](C)COC(=O)[C@H]2CCCN2C(=O)CC=C[C@H]1C | 0.139 | 0.191 (inactive) | -0.312 (inactive) | -0.906 (inactive) | -0.432 (inactive) | -0.323 | -0.121 | -0.0249 | 0.182 | 1.4
CCOC(=O)[C@H](CC(C)C)NC(=O)CCC1CC(OC(=O)NCCc2ccc(F)cc2)CC2(CCCC(COC(=O)NCCC(C)C)O2)O1 (stereo not given in full) | -0.0436 | -0.439 (inactive) | 0.288 (inactive) | 0.91 (inactive) | -0.457 (inactive) | 2.06 | -0.0963 | -0.239 | 0.204 | 0.318
CC(CCN1CCCCc2nc(C)c(C)cc21)=NOC[C@@H](O)COCc1ccco1 | 0.59 | 0.159 (inactive) | 0.676 (inactive) | 0.662 (inactive) | 0.758 (inactive) | -0.555 | -0.15 | 3.74 | 3.23 | 2.31
CC(C)=CCCC(C)=CCON=C1C[C@@H](O)[C@@H](O)[C@@H]2[C@@H]3C(=O)N(c4ccc(F)cc4F)C(=O)[C@@H]3CC[C@@H]12 | 0.291 | -1.52 (inactive) | -0.665 (inactive) | 1.24 (inactive) | 0.671 (inactive) | 1.45 | -0.152 | 0.815 | -0.0827 | 1.97
CCOC(=O)C1=NO[C@@]2(C=C(Br)C3(OCCCO3)[C@H]3O[C@H]32)C1 | 0.4 | 0.164 (inactive) | 0.208 (inactive) | -0.258 (inactive) | 0.572 (inactive) | 1.45 | -0.0313 | 0.712 | 0.332 | 0.959
COc1ccc(O[C@H]2C=C[C@@H](c3ccccc3)O[C@@H]2CON=CC[C@@H]2C=C[C@H](OC(C)=O)[C@@H](COC(C)=O)O2)cc1 | 0.0129 | -1.06 (inactive) | -0.705 (inactive) | 1.15 (inactive) | 0.222 (inactive) | 3.65 | -0.176 | -0.107 | -0.26 | 0.328
CCOC(=O)CCN1C(=O)[C@H]2[C@H]3[C@H](O)[C@H](O)CC(=NOCC(C)C)[C@H]3CC[C@H]2C1=O | 0.0106 | 0.0793 (inactive) | 0.256 (inactive) | -0.0187 (inactive) | 0.357 (inactive) | -0.0341 | -0.159 | 0.47 | -0.5 | -0.249
CON=Cc1ccc(C(=O)N2[C@H](c3ccc(C)cc3)[C@@H](C)CC[C@H]2C(=O)OC)cc1 | -0.0731 | -1.63 (inactive) | -0.183 (inactive) | 0.336 (inactive) | -0.158 (inactive) | 0.651 | 0.0398 | 0.144 | 0.568 | 0.441
CC(C)(C)N1C(=O)[C@H]2[C@H]3[C@H](O)[C@H](O)CC(=NOCc4ccccc4)[C@H]3CC[C@H]2C1=O | 0.0771 | 0.899 (inactive) | -0.192 (inactive) | 0.968 (inactive) | 0.183 (inactive) | 1 | 0.0342 | -0.65 | 0.155 | -0.587
